Measured values taken from PubChem BioAssay (NCATS).
Records with an inconclusive call do not appear. The source made the active and inactive calls. Calls follow the shape of the dose curve; as a rule, active = well fitted cell-killing curve with a large enough effect; inconclusive = small, poorly fitted or top-dose-only effect; inactive = flat fitted curve, though single readings scatter.

experiment: qHTS of pediatric cancer cell lines to identify multiple opportunities for drug repurposing: Primary screen for TC32 cells (AID 1347089); conditions: TC32 Ewing sarcoma viability, CellTiter-Glo luminescence, 48 h; series mostly up to 45.8 µM; activity change, negative = cytotoxic: at the top concentration; also: nearly all actives have a fitted effect of over 60% in size
Method in brief: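 Measured quantity: luminescence from CellTiter-Glo, reflecting metabolically active TC32 cells following 48 h of compound. Curves came straight from multi-point titrations, with 8 or 11 points in primary and 11 in confirmatory screening.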
% is scaled to controls: 0 for no effect and ±100 for the full control effect.

| SMILES | activity change, negative = cytotoxic |
| --- | --- |
| CCOc1ccc(C(=O)OCCN(CC)CC)cc1 | -0.571% (inactive) |
| CC(O)CCCCn1c(=O)c2c(ncn2C)n(C)c1=O (stereo not drawn) | 6.41% (inactive) |
| Cc1cccc(C)c1NC(=O)CC12CCCN1CCC2 | -9.61% (inactive) |
| O=C(c1ccccc1)C(O)c1ccccc1 (stereo not drawn) | 9.82% (inactive) |
| NS(=O)(=O)c1ccc(NC(=O)CCC(=O)O)cc1 | 10.1% (inactive) |
| CC[N+](CC)(CC(=O)Nc1c(C)cccc1C)Cc1ccccc1 | 4.2% (inactive) |
| C=CCOc1ccccc1OCC(O)CNC(C)C (stereo not drawn) | 15% (inactive) |
| C[N+]1(C)CCCC(OC(=O)C(O)(c2ccccc2)c2ccccc2)C1 (stereo not drawn) | -2.98% (inactive) |
| CCCCCCCCCCC(CO)CCCCCCCC (stereo not drawn) | 6.59% (inactive) |
| CC(=O)Nc1ccc(C(=O)O)cc1 | 12.1% (inactive) |
| COc1ccc(-c2cc(=O)c3c(O)cc(O[C@@H]4O[C@H](CO[C@@H]5O[C@@H](C)[C@H](O)[C@@H](O)[C@H]5O)[C@@H](O)[C@H](O)[C@H]4O)cc3o2)cc1O | 12% (inactive) |
| Cc1c(I)c(=O)n(-c2ccccc2)n1C | 9.74% (inactive) |
| OC[C@@H](O)[C@@H](O)[C@H](O)[C@H](O)CO | 7.22% (inactive) |
| CC(C)(C)NCC(O)COc1cccc2c1CCC(=O)N2 (stereo not drawn) | 9.64% (inactive) |
| CN/C(=C\[N+](=O)[O-])NCCSCc1csc(CN(C)C)n1 | 1.01% (inactive) |
| CC(=O)NCc1c(I)c(NC(C)=O)c(I)c(C(=O)O)c1I | 3.33% (inactive) |
| O=C(OOC(=O)c1ccccc1)c1ccccc1 | 15.1% (inactive) |
| O=C(O)CCCCC1CCSS1 (stereo not drawn) | 15.9% (inactive) |
| FC(F)(F)C(Cl)Br (stereo not drawn) | 0.673% (inactive) |

| SMILES | activity change, negative = cytotoxic |
| --- | --- |
| C[C@@H]1O[C@@H](OC[C@H]2O[C@@H](Oc3c(-c4ccc(O)c(O)c4)oc4cc(O)cc(O)c4c3=O)[C@H](O)[C@@H](O)[C@@H]2O)[C@H](O)[C@H](O)[C@H]1O | 0% (inactive) |
| CC(=O)Nc1cccc(O)c1 | 4.89% (inactive) |
| O=C1C(c2[nH]c3ccccc3c2O)=Nc2ccccc21 | 7.6% (inactive) |
| NCC1CCC(C(=O)Oc2ccc(CCC(=O)O)cc2)CC1 (stereo not drawn) | 11.1% (inactive) |
| CCCCCCCCCCCCCCCCCCO | 3.41% (inactive) |
| CC(C)=CCC[C@@](C)(O)[C@H]1CC=C(C)CC1 | -0.51% (inactive) |
| COc1ccccc1OC(=O)Oc1ccccc1OC | 9.82% (inactive) |
| N[C@@H](Cc1ccc(O)cc1)C(=O)O | 18.1% [at 9.17 µM] (inactive) |
| COC(=O)c1cccnc1 | 11.5% (inactive) |
| CC(CSC(=O)c1ccccc1)C(=O)N1C[C@@H](Sc2ccccc2)C[C@H]1C(=O)O (stereo partly drawn) | 10.8% [at 16 µM] (inactive) |
| Cc1ccccc1N=Nc1ccc(N=Nc2c(O)ccc3ccccc23)c(C)c1 | -4.39% (inactive) |
| CN1C(C)(C)CCCC1(C)C | 2.64% (inactive) |
| CN1CCCN=C1COC(=O)C(O)(c1ccccc1)C1CCCCC1 (stereo not drawn) | 2.62% (inactive) |
| Cc1ccsc1C(=CCCN1CCC[C@@H](C(=O)O)C1)c1sccc1C | 15.5% (inactive) |
| CCc1nnc(NS(=O)(=O)c2ccc(N)cc2)s1 | 10.5% (inactive) |
| O=C(O)[C@@H]1[C@H]2C[C@H]3c4[nH]c5ccccc5c4CCN3C[C@@H]2CC[C@@H]1O | 11% (inactive) |
| CCCCCCCC(=O)OCC(O)CO (stereo not drawn) | 2.86% (inactive) |
| O=C(O)c1ccc(OCCCOc2ccc(C(=O)O)cc2)cc1 | -1.76% (inactive) |
| NC(=O)NC1NC(=O)NC1=O (stereo not drawn) | 17.1% (inactive) |
